# Data: PubChem BioAssay (Tox21)
# Records with an inconclusive call do not appear. Where a call stands in place of a potency, no number is given. Activity calls are given as the source filed them. Calls come from the whole dose curve; as a rule, active = well fitted cell-killing curve with a large enough effect in the repeat runs; inconclusive = weak or mixed curves, or effect the other way; inactive = no such curve, though single readings can be large or run the other way.
# Experiment: qHTS assay to identify small molecule antagonists of the glucocorticoid receptor (GR) signaling pathway - cell viability counter screen (AID 720693); note: nearly all actives have a fitted effect of over 55% in size
# Conditions: GR-bla HeLa viability, CellTiter-Glo luminescence, 18 h, with 5 nM dexamethasone present; series mostly up to 58.5 µM
# Potency is the fitted concentration of half-maximal effect.
row,SMILES,Potency
1,NC(=NCCCCCCN=C(N)/N=C(\N)Nc1ccc(Cl)cc1)/N=C(\N)Nc1ccc(Cl)cc1,21.3 µM (active) [middle of 5 runs]
2,CN(C/C=C/C#CC(C)(C)C)Cc1cccc2ccccc12,inactive
3,O=c1cccccc1O,inactive
4,O=Cc1cc(O)ccc1Br,inactive
5,CC1=C(C(=O)OC(C)C)C(c2cccc([N+](=O)[O-])c2)C(C(=O)OC2CN(C(c3ccccc3)c3ccccc3)C2)=C(N)N1 (stereo not given),8.49 µM (active)
6,C/C=C(\C)C(=O)OCc1ccccc1,inactive
7,Cc1cc(=O)oc2cc(N(C)C)ccc12,inactive
8,CCOc1ccc2nc3cc(N)ccc3c(N)c2c1,inactive
9,CC(=O)SC[C@@H](Cc1ccccc1)C(=O)NCC(=O)OCc1ccccc1,inactive
10,O=C(NOCC1CC1)c1ccc(F)c(F)c1Nc1ccc(I)cc1Cl,23.9 µM (active)
11,CN(C)c1ccc(C2(c3ccc(N(C)C)cc3)OC(=O)c3cc(N(C)C)ccc32)cc1,inactive
12,Clc1ccc2n[nH]nc2c1,inactive
13,C=C(C)C(=O)OCC[N+](C)(C)C,inactive
14,Cc1c(C)c2c(c(C)c1OC(=O)CCC(=O)O)CC[C@@](C)(CCC[C@H](C)CCC[C@H](C)CCCC(C)C)O2,26.8 µM (active)
15,Oc1ccc2c(c1)-c1ccccc1C2,inactive
16,Nc1ccc2cc(S(=O)(=O)O)cc(O)c2c1N=Nc1ccccc1C(F)(F)F,inactive
17,Cc1cc(C2CCCCC2)n(O)c(=O)c1,inactive
18,O=[N+]([O-])c1cc([N+](=O)[O-])c2ccc(S(=O)(=O)O)cc2c1O,inactive
19,CC(C)C(C)(C)C(C)(C)C(C)(C)S,inactive

row,SMILES,Potency
1,CC(C)=CCOc1ccc(/C=C/C(=O)c2ccc(OCC=C(C)C)cc2OCC(=O)O)cc1,inactive
2,O=C1CCCc2c1cc1ccc3cccc4ccc2c1c34,inactive
3,C[n+]1ccn(Cc2ccccc2)c1,inactive
4,CC(C)(C)CC(C)(C)c1ccc(O)c(Cc2ccc(Cl)cc2Cl)c1,10.7 µM (active)
5,NC(=O)NS(=O)(=O)c1ccc(N)cc1,inactive
6,O=C(c1ccc(F)cc1)C1CCN(CCn2c(=O)[nH]c3ccccc3c2=O)CC1,inactive
7,CCC1OCC(COc2ccc(Oc3ccccc3)cc2)O1 (stereo not given),inactive
8,OCCCCCCCCCCCCBr,inactive
9,CCC(C)(C)C1CCCCC1OC(C)=O (stereo not given),inactive
10,O=C(Oc1ccccc1)c1ccccc1C(=O)Oc1ccccc1,inactive
11,O=C1CCCCCN1SSN1CCCCCC1=O,inactive
12,O=C(c1ccc(O)cc1O)c1ccc(O)cc1O,inactive
13,O=c1[nH]cnc2nc[nH]c12,inactive
14,CCC(Cl)C(Cl)C(Cl)CC(Cl)C(Cl)C(C)Cl (stereo not given),inactive
15,CCN(C(=O)N(CC)c1ccccc1)c1ccccc1,inactive
16,CCCN(CCC)c1c([N+](=O)[O-])cc(C(F)(F)F)c(N)c1[N+](=O)[O-],48.9 µM (active)
17,CO[Si](CCCNc1ccccc1)(OC)OC,inactive
18,O=C(Nc1ccc(Oc2ccc(Cl)cc2)c(Cl)c1)c1cc(I)cc(I)c1O,6.01 µM (active)
19,CNCc1cc(F)ccc1Oc1ccc(Cl)c(Cl)c1,inactive

# Experiment: qHTS assay for identifying genotoxic compounds that show differential cytotoxicity against isogenic chicken DT40 cell lines with known DNA damage response pathways - wild type cell line (AID 743012); note: nearly all actives have a fitted effect of over 60% in size
# Conditions: DT40 wild type chicken cells viability, CellTiter-Glo, 40 h; series mostly up to 68.4 µM
# In short: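 Cells (DT40 wild type, 300/well) are treated with DMSO-dissolved compounds after a ~0.5 h pre-incubation and kept 40 h at 37 C/5% CO2. Viability is then measured by CellTiter-Glo luminescence following 30 min at room temperature.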
row,SMILES,Potency
1,CC1=C(C(=O)OC(C)C)C(c2cccc([N+](=O)[O-])c2)C(C(=O)OC2CN(C(c3ccccc3)c3ccccc3)C2)=C(N)N1 (stereo not given),18.8 µM (active)
2,CC(=O)SC[C@@H](Cc1ccccc1)C(=O)NCC(=O)OCc1ccccc1,inactive
3,O=C(NOCC1CC1)c1ccc(F)c(F)c1Nc1ccc(I)cc1Cl,29.8 µM (active)
4,Clc1ccc2n[nH]nc2c1,inactive
5,Cc1c(C)c2c(c(C)c1OC(=O)CCC(=O)O)CC[C@@](C)(CCC[C@H](C)CCC[C@H](C)CCCC(C)C)O2,inactive
6,Nc1ccc2cc(S(=O)(=O)O)cc(O)c2c1N=Nc1ccccc1C(F)(F)F,inactive
7,CC(C)(C)C(=O)OCOC(=O)[C@@H]1N2C(=O)[C@@H](NC(=O)[C@H](N)c3ccccc3)[C@H]2SC1(C)C,inactive
8,Cc1cc(C2CCCCC2)n(O)c(=O)c1,1.43 µM (active)
9,O=[N+]([O-])c1cc([N+](=O)[O-])c2ccc(S(=O)(=O)O)cc2c1O,inactive
10,CC(C)C(C)(C)C(C)(C)C(C)(C)S,inactive
11,CC(C)=CCOc1ccc(/C=C/C(=O)c2ccc(OCC=C(C)C)cc2OCC(=O)O)cc1,inactive
12,O=C1CCCc2c1cc1ccc3cccc4ccc2c1c34,inactive
13,C[n+]1ccn(Cc2ccccc2)c1,inactive
14,CC(C)(C)CC(C)(C)c1ccc(O)c(Cc2ccc(Cl)cc2Cl)c1,26.6 µM (active)
15,NC(=O)NS(=O)(=O)c1ccc(N)cc1,inactive
16,CCC(C)(C)C1CCCCC1OC(C)=O (stereo not given),inactive
17,O=C(Oc1ccccc1)c1ccccc1C(=O)Oc1ccccc1,19.3 µM (active)
18,O=C1CCCCCN1SSN1CCCCCC1=O,13.7 µM (active)
19,O=C(c1ccc(O)cc1O)c1ccc(O)cc1O,inactive
20,CCCN(CCC)c1c([N+](=O)[O-])cc(C(F)(F)F)c(N)c1[N+](=O)[O-],12.2 µM (active)
21,CO[Si](CCCNc1ccccc1)(OC)OC,12.2 µM (active)
22,CNCc1cc(F)ccc1Oc1ccc(Cl)c(Cl)c1,13.7 µM (active)
